Among the test systems are SK-MEL-2 melanoma; EKVX NSCLC; SN12C renal; UO-31 renal; TK-10 renal; ACHN renal; CAKI-1 renal; A498 renal; CCRF-CEM leukemia; MOLT-4 leukemia.
Holding throughout (experiment): NCI-60 one-dose screen, 48 h (100 = growth as untreated, 0 = no growth, -100 = all killed)
Holding throughout (conditions): 10 µM unless noted

Compounds without any hit were thinned out: in the full panel of roughly 83,000, 20% have a hit.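 Testing used 96-well plates and a 48-hour single-concentration exposure. Example: -40 means 40% of the starting cells died.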 Unmarked numbers belong to inactive results. The source made the active and inactive calls. The calls were made as follows: active = growth percent below 10; inactive = the rest.

For the compound `CCS/C(Nc1ccccc1)=C(\C#N)C(=O)N/N=C/c1ccc(Cl)cc1Cl`, the growth is 28.3% with SK-MEL-2 melanoma; 47.4% in the experiment with EKVX NSCLC; 34.5% in the experiment on SN12C renal; 41.9% with UO-31 renal; 56.7% with TK-10 renal; 38.2% in the experiment with ACHN renal. The growth with CAKI-1 renal was 31.5%; in the experiment on A498 renal it was -2.1% (active); in the experiment on CCRF-CEM leukemia, 9.86% (active); in the experiment with MOLT-4 leukemia, 18.3%.
For the compound `Clc1ccc(CNc2c3ccccc3nc3ccccc23)cc1`, the growth with SK-MEL-2 melanoma was 72.4%; with EKVX NSCLC it was 62.6%; in the experiment on SN12C renal, 39.1%; with UO-31 renal, 27%; in the experiment on TK-10 renal, 49.7%; with ACHN renal, 22.8%. Besides, the growth in the experiment on CAKI-1 renal is 41.4%; in the experiment with A498 renal it was 20.8%; with CCRF-CEM leukemia it was 30.2%; in the experiment with MOLT-4 leukemia, 4.63% (active).
Consider `Cc1ccc2c3c(c(=O)[nH]c2c1)C1(C(C#N)=C(N)O3)c2cc(Br)ccc2-c2ccc(Br)cc21`, for which the growth in the experiment on SK-MEL-2 melanoma is 32.6%; with EKVX NSCLC, -32.9% (active); with SN12C renal, -32.3% (active); in the experiment with UO-31 renal it was -62.3% (active); with TK-10 renal it was -36.2% (active); in the experiment with ACHN renal, -15.8% (active). Moreover, the growth is -64.3% (active) with CAKI-1 renal, -18.8% (active) in the experiment on A498 renal, 32.6% in the experiment with CCRF-CEM leukemia and 21.3% in the experiment with MOLT-4 leukemia.
As to `O=C1/C(=C\c2cn(-c3ccccc3)nc2-c2ccc(-c3cccs3)cc2)CCc2ccccc21`, the growth with SK-MEL-2 melanoma was 70.4%; in the experiment on EKVX NSCLC it was 68.5%; in the experiment on SN12C renal, 66.8%; in the experiment with UO-31 renal, 54.2%; in the experiment with TK-10 renal it was 101%; with ACHN renal, 79.5%. For the same compound, the growth in the experiment on CAKI-1 renal was 41.2%; in the experiment with A498 renal, 10.3%; with CCRF-CEM leukemia, 48%; in the experiment on MOLT-4 leukemia, 49.1%.
As for `CCSc1nc(NC)c2cc(-c3ccc(C(F)(F)F)cc3)ccc2n1`, the growth in the experiment with SK-MEL-2 melanoma was 98.2%; with EKVX NSCLC, 96.6%; in the experiment with SN12C renal, 95.1%; in the experiment on UO-31 renal, 92.2%; in the experiment on TK-10 renal it was 121%; in the experiment with ACHN renal, 97.6%. For the same compound, the growth in the experiment with CAKI-1 renal is 96.3%; in the experiment with A498 renal, 112%; in the experiment with CCRF-CEM leukemia it was 95.6%; in the experiment with MOLT-4 leukemia, 93.4%.
Consider `O=c1c2cc(-c3ccccc3)sc2nc2sc(-c3ccccc3)nn12`, for which the growth with SK-MEL-2 melanoma is 107%; in the experiment with EKVX NSCLC it was 97.4%; in the experiment with SN12C renal it was 104%; in the experiment on UO-31 renal it was 94.2%; in the experiment with TK-10 renal it was 84%; in the experiment with ACHN renal, 117%. Besides, the growth is 102% in the experiment on CAKI-1 renal, 61.3% with A498 renal, 104% with CCRF-CEM leukemia and 102% in the experiment with MOLT-4 leukemia.
As to `OCCCC1CCN(C(Cc2ccccc2)c2ccccc2)CC1` (stereo not given), the growth was 52% in the experiment with SK-MEL-2 melanoma; 96.2% with EKVX NSCLC; 102% in the experiment with SN12C renal; 78.3% in the experiment on UO-31 renal; 84.1% with TK-10 renal; 81.8% in the experiment with ACHN renal. The growth in the experiment with CAKI-1 renal is 91.4%; with A498 renal, 97.9%; with CCRF-CEM leukemia, 100%; with MOLT-4 leukemia, 99.1%.
Consider `O=C(O)c1ccc(-n2cc(/C=N/Nc3ccc(F)cc3)c(-c3cc4ccccc4oc3=O)n2)cc1`, for which the growth was 83.3% in the experiment on SK-MEL-2 melanoma; 52.9% in the experiment on EKVX NSCLC; 101% in the experiment on SN12C renal; 39.8% in the experiment with UO-31 renal; 113% in the experiment on TK-10 renal; 41% in the experiment with ACHN renal. In addition, the growth is 68.6% in the experiment on CAKI-1 renal, 109% in the experiment on A498 renal, 40.2% in the experiment with CCRF-CEM leukemia and 48.1% in the experiment with MOLT-4 leukemia.
With `Cn1cc(-c2csc(-c3ccc(Cl)cc3)n2)c2cccnc21`, the growth in the experiment with SK-MEL-2 melanoma is -22% [100 µM] (active); in the experiment on EKVX NSCLC, -14.4% [100 µM] (active); in the experiment with SN12C renal it was -42.7% [100 µM] (active); in the experiment with UO-31 renal, -37.5% [100 µM] (active); in the experiment with TK-10 renal, -26.1% [100 µM] (active); in the experiment on ACHN renal it was -50.9% [100 µM] (active). Besides, the growth is -29.3% [100 µM] (active) with CAKI-1 renal, -79.9% [100 µM] (active) in the experiment on A498 renal, -18.8% [100 µM] (active) with CCRF-CEM leukemia and 2.44% [100 µM] (active) in the experiment with MOLT-4 leukemia.
For `Cn1cc(-c2nc(-c3c[nH]c4ccncc34)cs2)c2ccccc21`, the growth is 93.1% in the experiment with SK-MEL-2 melanoma; 49% in the experiment on EKVX NSCLC; 77.5% in the experiment on SN12C renal; 57.9% with UO-31 renal; 88.3% with TK-10 renal; 24.7% with ACHN renal. For the same compound, the growth is 19.8% in the experiment on CAKI-1 renal, 85.3% in the experiment on A498 renal, 0.202% (active) in the experiment with CCRF-CEM leukemia and 35.7% with MOLT-4 leukemia.
In the case of `CC(C)n1cnc2c(=S)nc[nH]c21`, the growth in the experiment with SK-MEL-2 melanoma was 114%; in the experiment on EKVX NSCLC, 98%; in the experiment with SN12C renal, 108%; in the experiment with UO-31 renal, 92%; with TK-10 renal, 109%; with ACHN renal, 93.7%. The growth is 73.1% in the experiment with CAKI-1 renal, 127% with A498 renal, 90.9% in the experiment on CCRF-CEM leukemia and 56.6% in the experiment with MOLT-4 leukemia.
On to `O=C1/C(=C/c2ccc(F)cc2)COc2ccc(O)c(O)c21`, for which the growth in the experiment on SK-MEL-2 melanoma is 74.8%; with EKVX NSCLC, 51.4%; in the experiment with SN12C renal it was -49.9% (active); in the experiment with UO-31 renal, -96.9% (active); in the experiment with TK-10 renal, 17.8%; in the experiment with ACHN renal it was -67.1% (active). In addition, the growth in the experiment on CAKI-1 renal was 9.04% (active); in the experiment on A498 renal it was 105%; with CCRF-CEM leukemia it was 3.39% (active); in the experiment on MOLT-4 leukemia, 4.21% (active).
As for `O=C(CSc1nc2ccc([N+](=O)[O-])cc2[nH]1)Nc1cccc(C(F)(F)F)c1`, the growth in the experiment on SK-MEL-2 melanoma was -5.5% (active); in the experiment on EKVX NSCLC, 23.9%; with SN12C renal it was 9.37% (active); in the experiment on UO-31 renal, 8.44% (active); in the experiment on TK-10 renal, 25.1%; with ACHN renal, 16%. For the same compound, the growth is 1.15% (active) in the experiment on CAKI-1 renal, -6.75% (active) in the experiment with A498 renal, 19% in the experiment with CCRF-CEM leukemia and 8.77% (active) in the experiment on MOLT-4 leukemia.
Consider `O=c1oc2c(cnc3ccccc32)cc1-c1ccsc1`, for which the growth in the experiment on SK-MEL-2 melanoma was 106%; in the experiment on EKVX NSCLC it was 95%; in the experiment on SN12C renal it was 95.1%; in the experiment with UO-31 renal, 79.3%; with TK-10 renal, 123%; with ACHN renal, 93.9%. Besides, the growth in the experiment with CAKI-1 renal is 84.5%; in the experiment on A498 renal it was 107%; with CCRF-CEM leukemia, 94.6%; in the experiment on MOLT-4 leukemia it was 96%.

The values above are taken from PubChem BioAssay (NCI).
